Sm TGR block: qHTS Assay for the Inhibitors of Schistosoma Mansoni Peroxiredoxins; Potency, µM (titrated, usually from 114 µM), without a hit: at the highest dose activity change, negative = inhibition, actives largely listed as inhibitors; purified TGR, DTNB reduction, TNB absorbance 405 nm; 360,000 compounds, 3% hits; Schistosoma mansoni thioredoxin glutathione reductase (TGR), Q962Y6; note: potency is the fitted concentration of half-maximal effect; % is set by controls: 0 for no effect and ±100 for the full control effect; nearly all actives have a fitted effect of over 60% in size
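TGR 20 nM + NADPH 100 uM (dispensed conc.), cpd preinc 15 min RT; start with NADPH (500 uM addition) then DTNB (15 mM addition). Kinetic TNB absorbance, 405 nm filter. Four-parameter Hill fit across titration.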
Shiga toxin inh: A qHTS for Small Molecule Inhibitors of Shiga Toxin | Vero cells, Shiga toxin protein synthesis inhibition reporter | inhibition, % at 38.7 µM | 290,000 compounds, 9.2% hits | AID 2315, 2010; in the data active = inhibition mostly above about 28%, no sharp cut-off; inactive = mostly below about 43%; note: 0% is about no effect
NS1 function inh: qHTS Assay for Inhibitors of Influenza NS1 Protein Function | Potency, µM (titrated, usually from 46.1 µM), without a hit: at the top dose activity, positive = more growth | 270,000 compounds, 0.4% hits | AID 2326, 2010; calls by dose curve; note: potency is the fitted concentration of half-maximal effect; actives are rising curves; nearly all actives have a fitted effect of over 50% in size
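Read-out: OD600 growth recovery of NS1-expressing budding yeast. Cells grown overnight at 30C in -URA glucose medium, washed, resuspended and diluted 1:100 in 2% galactose assay medium, pH 6.0. Same strain lacking NS1 served as positive control.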
Pf growth 48h: Primary qHTS for delayed death inhibitors of the malarial parasite plastid, 48 hour incubation; P. falciparum luciferase growth in erythrocytes, 48 h; Potency, µM (highest dose often 28.7 µM), without a hit: at the highest dose activity change, negative = inhibition, actives largely listed as inhibitors; 310,000 compounds, 5.9% hits; note: potency is the fitted concentration of half-maximal effect; % is set by controls: 0 for no effect and ±100 for the full control effect
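Luminescence readout; reporter = integrated firefly luciferase in P. falciparum. RBC culture at 2% hematocrit, 0.1% parasitemia final, 37 C/5% CO2; decreased signal taken as growth inhibition.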
Cycloheximide cs: Cycloheximide Counterscreen for Small Molecule Inhibitors of Shiga Toxin; cell reporter, cycloheximide protein synthesis inhibition counterscreen; max response, %; 300,000 compounds, 12% hits; in the data active = max response mostly above about 13%, no sharp cut-off; inactive = mostly below about 14%; note: read at 38.3 µM for the half of the compounds with a filed dose; 0% is about no effect
Pf growth 96h: Primary qHTS for delayed death inhibitors of the malarial parasite plastid, 96 hour incubation | P. falciparum luciferase reporter growth, 96 h | Potency, µM (series often up to 28.7 µM), for inactives: at the top dose activity change, negative = inhibition, actives largely listed as inhibitors | 320,000 compounds, 6.9% hits; note: potency is the fitted concentration of half-maximal effect; % is set by controls: 0 for no effect and ±100 for the full control effect
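Parasite growth measured via integrated firefly luciferase reporter in P. falciparum. Infected erythrocytes at 2% hematocrit, 0.05% parasitemia final were treated 96 hours at 37 C under 5% CO2, and luminescence was read.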
* marks the source's active call; other numbers are inactive results; u = inconclusive; x = no result shown; [ ] = another dose, or the depositor's remark. In the library only some 21% were active in any assay of this set; here they are far more common. Unless noted, calls come from the whole dose curve; as a rule, active = well fitted curve in the direction sought with a large enough effect; inconclusive = small, poorly fitted or top-dose-only effect, or another doubt; inactive = no such curve, though single readings can be large; an effect the other way counts as inactive or inconclusive.

SMILES | Sm TGR block | Shiga toxin inh | NS1 function inh | Pf growth 48h | Cycloheximide cs | Pf growth 96h
COc1cc2c(cc1OC)[C@@]13CCN4C=C5CCO[C@H]6CC(=O)N2[C@@H]1C6[C@H]5C[C@H]43 (stereo partly specified) | x | x | -2.6% | x | x | x
COc1ccc(/C=C/C(=O)NCCSCc2ccco2)cc1 | u | 35.6 | -3.1% | -4.9% | 17.4* | 9.28µM*
CCOc1ccc(NC(c2ccccc2)P(=O)(OC)OC)cc1 (stereo unspecified) | 15.8µM* | 25.7* | 19.8% | 52.1% | 11.9 | u
CCCCCC(=O)N1CCN(CCN=CC2=C(O)CC(c3ccc(OC)cc3)CC2=O)CC1 (stereo unspecified) | 50.1µM* | -25.0 | -21.7% | u | -3.5 | x
Cn1c(N/N=C/c2cc3ccccc3nc2Cl)nc2ccccc21 | -17.8% | 77.6* | -23.6% | u | 30.8 | u
CC(=O)NC1CCCN(O)C(=O)/C=C(\C)CCOC(=O)C(NC(C)=O)CCCN(O)C(=O)/C=C(\C)CCOC(=O)C(NC(C)=O)CCCN(O)C(=O)/C=C(\C)CCOC1=O (stereo unspecified) | u | 15.8 | 4.2% | -2.8% | -2.5 | 74.9%
Cc1c(Cn2ccnc2)c2ccccc2n1CCC(=O)O | x | x | x | -10.9% | x | u
C=CCC(COCc1ccccc1)NS(=O)(=O)c1ccccc1Br (stereo unspecified) | 10.3% | -11.1 | -6.4% | 13.1µM* | -0.9 | u
CCCNC(=O)C(Cc1ccccc1)NS(=O)(=O)c1ccc2c(c1)c(=O)n(C)c(=O)n2C (stereo unspecified) | 0.2% | -12.2 | 0.7% | x | -5.0 | u
COc1ccc(S(=O)(=O)N2CCc3ccccc32)cc1[N+](=O)[O-] | -0.3% | -9.7 | -4.3% | -2.4%[0.00184 µM] | -3.5 | u
CCC(C)(C)NC(=O)C(Sc1ccccc1)c1ccccc1 (stereo unspecified) | 4.6% | 24.9 | -6.2% | u | -1.1 | 10.4µM*
O=C(/C=C/c1ccccc1)NCCO | x | x | x | 8.3% | x | -0.9%
Cc1cc(C)cc(NC(=O)N2CCCN(c3c(Cl)cncc3Cl)CC2)c1 | 2.3% | 0.6 | 2.6% | u | -2.3 | u
COc1ccc(N2CCN(C(=O)CCN3C(=S)NC(C)(C)CC3C)CC2)cc1 (stereo unspecified) | -7.7% | 17.5 | x | u | 2.6 | 10.2%
O=C(NCc1ccccc1)C(=O)Nc1nc(C23CC4CC(CC(C4)C2)C3)cs1 | -7.1% | -3.3 | 1.6% | u | -1.7 | -29.0%
CCCNC(=O)c1c(NC(=O)c2ccccc2)sc2c1CCC(C(C)(C)C)C2 (stereo unspecified) | 2.3% | x | x | x | x | x
COc1cc(O)oc1C=Nc1ccccc1 | -12.9% | 109.5* | 21.1% | 62.4% | 26.6* | -0.2%
COc1cc(C2N(c3ccccc3)CCN2c2ccccc2)ccc1OC(C)=O | -3.6% | 55.9 | u | 20.1% | 47.1* | -13.8%
CC1=NC(=O)C(N=Nc2ccccc2C(=O)O)N1c1ccccc1 (stereo unspecified) | -15.5%[57.1 µM] | 8.3 | -1.9% | -29.8% | -1.5 | 4.65µM*
Cc1nc(N2CCOCC2)c2c(C(=O)Nc3cccc(C(F)(F)F)c3)c(C)oc2n1 | 6.4% | x | x | x | x | x
Cc1csc(NC(=O)C2CCN(S(=O)(=O)c3ccc4c(c3)oc(=O)n4C)CC2)n1 | 2.2% | -18.6 | 4.9% | x | -7.2 | 3.29µM*
CCc1ccc2c(c1)c(=O)c(S(=O)(=O)c1ccc(Cl)cc1)cn2CC | 1.1% | x | x | x | x | x
Cn1ccnc1SCCNC(=O)CCc1nnc(CCc2ccccc2)o1 | 11.0% | 28.4 | -1.8% | 12.7% | 8.4 | 10.4µM*
CCc1ccc(-c2nc(CS(=O)CC(=O)NC3CC3)c(C)o2)cc1 (stereo unspecified) | 3.98µM* | 12.1 | 25.4% | 25.4% | 10.3 | 23.9%
CC(C)(C)CN1C(N)=NC[C@@H]1Cc1ccc(O)cc1 | 15.0% | -7.4 | 0.1% | u | -2.4 | u
SMILES | Sm TGR block | Shiga toxin inh | NS1 function inh | Pf growth 48h | Cycloheximide cs | Pf growth 96h
O=C1NC(=O)[C@]2(Cc3ccccc3N3CCN(c4ccccc4)CC32)C(=O)N1c1ccccc1 (stereo partly specified) | -9.6% | 75.9* | -0.3% | u | 25.0* | -5.3%
COc1ccc(Cl)cc1NC(=O)CN(C)C(=O)c1cn(-c2ccccc2)nc1-c1cccnc1 | -2.8% | x | x | u | x | 10.4µM*
O=C(Cn1cnc2ccccc2c1=O)N1CCc2ccccc2C1 | 3.9% | -3.1 | x | 24.5% | 16.7* | 32.6%
Nc1nc(Nc2cccc(F)c2)nc2ccccc12 | 4.0% | 105.1* | -114.1% | u | 28.8* | -31.7%
O=C(/C=C/c1ccccc1)NCCSCc1ccccc1 | 0.7% | 44.2* | -62.3% | u | 31.3 | -5.7%
c1ccc2c(c1)NCC1CCCN21 (stereo unspecified) | 31.6µM* | 16.5 | -2.7% | u | 12.2 | 23.4%
O=Cc1ccc(OCc2ccc3c(c2)OCO3)cc1 | -2.4% | x | -108.3% | -13.1% | 35.2* | u
COCC(C)NC(=O)c1cnn2c(C(F)F)cc(-c3ccccc3)nc12 (stereo unspecified) | 19.3% | x | x | x | x | x
Cc1cccc(/C(N)=N/OC(=O)CCc2ccccc2)c1 | 8.4% | 51.9* | -10.8% | 32.6% | 31.5* | 53.3%
COc1ccccc1NC(=O)C(=O)NCc1ccccc1Cl | -4.0% | -6.4 | 2.3% | 6.7% | -2.6 | 416.9%
CN(/C(=N\S(=O)(=O)c1ccccc1)c1ccccc1)c1ccc(O)cc1 | 6.0% | 21.1 | x | u | -5.8 | u
CCCCn1c(-c2ccc(C(C)(C)C)cc2)nc2cc3[nH]c(=O)c(C(C)C)nc3cc21 | -15.6% | -4.5 | 29.6% | u | -2.2 | 4.65µM*
Fc1cccc(Nc2c3c(nc4ccccc24)CCC3)c1 | -14.3% | -10.4 | -8.5% | u | -2.8 | 4.0%
COc1ccccc1O | -11.1% | -3.4 | 23.6% | 43.0% | 4.7 | 36.2%
CCc1ccc(S(=O)(=O)Nc2nnc(N)s2)cc1 | 4.3% | x | 5.9% | -10.6% | -3.6 | u
Cc1nn(CCOc2ccccc2)c(=O)n1-c1ccc(F)cc1 | -0.7% | 61.7* | 4.6% | 37.6% | 32.1* | 30.7%
Cn1c(N/N=C/c2c[nH]c3ccccc23)nc2ccccc21 | 22.1% | 166.6* | -2.5% | 7.38µM* | 45.4* | 1.65µM*
O=C(CN1C(=O)NC2(CCCCC2)C1=O)N1CCN(S(=O)(=O)c2cccc(F)c2)CC1 | -20.5% | -10.2 | -1.3% | -0.1% | -2.0 | u
Cc1nn(C)c(=O)n1-c1ccc(OCc2ccccc2)cc1 | -7.9% | 89.0* | -7.9% | 169.5% | 43.8* | 172.4%
CCN1C(=O)[C@H]2[C@@H](c3ccc(OC)cc3)N3C(=O)CN(CCOC)C(=O)[C@@]3(C)[C@H]2C1=O | -12.4% | -7.2 | -5.5% | 14.4% | -1.5 | -4.0%
Cc1cc(C)nc(N/N=C/c2ccccc2OCc2ccc([N+](=O)[O-])cc2)n1 | 7.1% | 59.3* | -1.3% | u | 12.6 | u
CC1CN(C(=O)c2ccccc2OCc2ccc(Cl)cc2Cl)CC(C)O1 (stereo unspecified) | -2.0% | x | x | u | x | u
CC(C)c1ccc(NC(=O)C2CC(=O)Nc3nc4ccccc4n32)cc1 (stereo unspecified) | -3.2% | 18.4 | 4.5% | 2.6% | 22.8* | 6.2%
O=C(CSc1nc2[nH]ncc2c(=O)n1-c1ccccc1Cl)N1CCCC1 | -2.1% | 36.5 | x | 20.4% | 12.5 | 1.2%
COc1ccc(C(=O)NC(=S)NNC(=O)c2c(-c3ccccc3)noc2C)cc1OC | 2.8% | -3.1 | -1.7% | 57.3% | -2.3 | 19.6%
